“And” between values parts separate entries of the source, which are not always exact repeats. Equal values may be shown once. Records with an inconclusive call do not appear. The source holds several records for some structures; these can differ, active in one and inactive in another. The source made the active and inactive calls. Unless noted, calls come from the whole dose curve; as a rule, active = well fitted curve in the direction sought with a large enough effect in the repeat runs; inconclusive = weak or mixed curves; inactive = no such curve, though single readings can be large; an effect the other way counts as inactive or inconclusive.
How the values were obtained:
[1] = A CellTox Green Cytotoxicity Assay to monitor cytotoxicity in HEK293 cells - 32 hour (AID 1224881); note: nearly all actives have a fitted effect of over 40% in size; note: potency is the fitted concentration of half-maximal effect
How it was run: (§1)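 Fluorescence intensity, read at 0, 8, 16, 24, 32 and 40 h of compound treatment, reflected dye binding to DNA of dead HEK293 cells; compounds (23 nL, DMSO) were added 5 h after plating cells with reagent.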

[2] = A CellTox Green Cytotoxicity Assay to monitor cytotoxicity in HepG2 cells - 0 hour (AID 1224882); note: nearly all actives have a fitted effect of over 35% in size
How it was run: (§2)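 Using 1536-well format, dye-containing HepG2 suspension was seeded, allowed 5 h at 37 C/5% CO2, dosed by pintool with compounds, positive and negative controls, and imaged for fluorescence across 40 h.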

[3] = A CellTox Green Cytotoxicity Assay to monitor cytotoxicity in HepG2 cells - 32 hour (AID 1224883); note: nearly all actives have a fitted effect of over 50% in size; note: potency is the fitted concentration of half-maximal effect
How it was run: as §2

[4] = A CellTox Green Cytotoxicity Assay to monitor cytotoxicity in HEK293 cells - 8 hour (AID 1224884); note: nearly all actives have a fitted effect of over 35% in size
How it was run: as §1

[5] = qHTS RealTime-Glo MT Cell Viability Assay in HepG2 cells - 16 hour (AID 1224885); note: nearly all actives have a fitted effect of over 50% in size; note: potency is the fitted concentration of half-maximal effect
How it was run: (§3)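 Viability was tracked continuously by NanoLuc luminescence from prosubstrate reduced by living HepG2 cells, at successive time points over 40 h of compound exposure. Cells with reagent were preincubated 5 h at 37 °C before compound addition.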

[6] = qHTS RealTime-Glo MT Cell Viability Assay in HEK293 cells - 24 hour (AID 1224886); note: nearly all actives have a fitted effect of over 50% in size; note: potency is the fitted concentration of half-maximal effect; for activity change, negative = cytotoxicity: top concentration of the series differs between compounds
How it was run: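 Viability tracked continuously by luminescence as live cells reduce a prosubstrate for NanoLuc; HEK293 cells preincubated 5 h, compound-treated at 37 C, and read at 0, 8, 16, 24, 32 and 40 h.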

[7] = qHTS RealTime-Glo MT Cell Viability Assay in HEK293 cells - 8 hour (AID 1224887); note: nearly all actives have a fitted effect of over 50% in size; note: potency is the fitted concentration of half-maximal effect; for activity change, negative = cytotoxicity: top concentration of the series differs between compounds
How it was run: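 Viable HEK293 cells reduce a cell-permeant prosubstrate; the product diffuses out and is consumed by NanoLuc in the medium to give light. Compounds went in after a 5 h incubation and plates were read over the treatment course.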

[8] = A CellTox Green Cytotoxicity Assay to monitor cytotoxicity in HEK293 cells - 16 hour (AID 1224888); note: nearly all actives have a fitted effect of over 35% in size; note: potency is the fitted concentration of half-maximal effect
How it was run: as §1

[9] = qHTS RealTime-Glo MT Cell Viability Assay in HepG2 cells - 0 hour (AID 1224889); note: nearly all actives have a fitted effect of over 50% in size
How it was run: as §3

[10] = A CellTox Green Cytotoxicity Assay to monitor cytotoxicity in HepG2 cells - 8 hour (AID 1224890); note: nearly all actives have a fitted effect of over 45% in size
How it was run: as §2

[11] = qHTS assay to identify small molecule antagonists of the estrogen receptor alpha (ER-alpha) signaling pathway using the BG1 cell line in the presence of 0.1 nM 17-beta-estradiol - cell viability counter screen (AID 1259241); note: nearly all actives have a fitted effect of over 40% in size; note: potency is the fitted concentration of half-maximal effect
How it was run: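 Viability in VM7Luc4E2 cells after 22 hr compound exposure under 0.1 nM 17beta-estradiol stimulation, by CellTiter-Fluor.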

[12] = qHTS assay to identify small molecule antagonists of the androgen receptor (AR) signaling pathway using the MDA cell line in the presence of 0.5 nM R1881 - cell viability counter screen (AID 1259242); note: nearly all actives have a fitted effect of over 45% in size; note: potency is the fitted concentration of half-maximal effect
How it was run: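 Viability of MDA-kb2 cells was multiplexed with the luciferase AR readout; after 16 hr with compounds and R1881 at 0.5 nM final, CellTiter-Fluor fluorescence was recorded.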

[13] = biological target: Estrogen receptor (Homo sapiens) (UniProt P03372); assay: qHTS assay to identify small molecule antagonists of the estrogen receptor alpha (ER-alpha) signaling pathway using the BG1 cell line in the presence of 0.1 nM 17-beta-estradiol (AID 1259244); note: nearly all actives have a fitted effect of over 50% in size; note: potency is the fitted concentration of half-maximal effect
Sequence of Estrogen receptor (Homo sapiens) (P03372 whole entry, looked up): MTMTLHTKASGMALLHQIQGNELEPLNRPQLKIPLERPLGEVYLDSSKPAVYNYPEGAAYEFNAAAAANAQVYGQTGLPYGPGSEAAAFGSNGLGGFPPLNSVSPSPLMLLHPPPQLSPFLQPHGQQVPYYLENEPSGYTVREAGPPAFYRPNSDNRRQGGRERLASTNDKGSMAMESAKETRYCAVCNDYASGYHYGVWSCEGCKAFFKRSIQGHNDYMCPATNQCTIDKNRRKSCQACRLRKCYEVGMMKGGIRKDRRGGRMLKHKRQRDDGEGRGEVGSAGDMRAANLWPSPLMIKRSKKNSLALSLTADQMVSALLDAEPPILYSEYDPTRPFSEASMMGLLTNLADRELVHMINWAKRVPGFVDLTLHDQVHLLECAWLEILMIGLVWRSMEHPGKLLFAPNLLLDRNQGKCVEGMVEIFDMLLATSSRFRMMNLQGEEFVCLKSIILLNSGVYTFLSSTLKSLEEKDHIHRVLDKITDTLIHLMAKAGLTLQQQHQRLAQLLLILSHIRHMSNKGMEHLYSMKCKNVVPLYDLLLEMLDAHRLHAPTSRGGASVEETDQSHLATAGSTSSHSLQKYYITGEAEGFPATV
How it was run: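 Estradiol at 0.1 nM (final) stimulates the endogenous ER-alpha of VM7Luc4E2 cells carrying an ERE-driven luciferase; compounds are co-incubated 22 h at 37C and luciferase output quantified by luminescence.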

[14] = qHTS assay to identify small molecule HDAC inhibitors - cell viability counter screen (AID 1259365); note: nearly all actives have a fitted effect of over 50% in size; note: potency is the fitted concentration of half-maximal effect; for activity change, negative = cytotoxicity: series mostly up to about 92 µM
How it was run: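 Cytotoxicity was gauged in wild-type HCT-116 cells after a brief 2hr treatment with DMSO-dissolved compounds at 37C and 5% CO2, using CellTiter-Glo luminescence developed for 30min at room temperature.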

[15] = qHTS assay to identify small molecule agonists of the sonic hedgehog signaling (Shh) pathway - cell viability counter screen (AID 1259366); note: nearly all actives have a fitted effect of over 50% in size; note: potency is the fitted concentration of half-maximal effect
How it was run: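 Stable Gli1-Luc NIH/3T3 clone, 2,000 cells/well. Compound exposure 24hr at 37C. Read-out: CellTiter-Fluor fluorescence.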

[16] = qHTS assay to identify small molecule antagonists of the sonic hedgehog signaling (Shh) pathway - cell viability counter screen (AID 1259367); note: nearly all actives have a fitted effect of over 55% in size; note: potency is the fitted concentration of half-maximal effect
How it was run: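 Using CellTiter-Fluor, viability of Gli1-Luc reporter 3T3 cells is read by fluorescence in the wells used for the Shh luciferase assay. Treatment lasts 23 hr with conditioned medium, then reagent 1 hr at 37C.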

[17] = qHTS assay to identify small molecule agonists of the sonic hedgehog signaling (Shh) pathway (AID 1259368; calls by dose curve;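 note: NIH/3T3-derived 3T3Gli1-Luc cells carrying a stable Gli1-driven firefly luciferase reporter; series mostly up to about 92 µM; nearly all actives have a fitted effect of over 15% in size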)
How it was run: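 A Gli1 transcriptional response element controlled firefly luciferase in 3T3Gli1-Luc cells. Compounds and a positive control were added 4 hr after plating, and cells were incubated a further 24 hr at 37 C before luminescence detection.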

[18] = qHTS assay to identify small molecule phospholipidosis (PLD) inducers (AID 1259344; active = well fitted curve in the direction sought with a large enough effect; an effect the other way counts as inactive or inconclusive)
How it was run: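 Fluorescent phospholipid staining (LipidTOX Red) measured by automated microscopy in fixed HepG2 cells after 24 h treatment; nuclei counterstained with Hoechst 33342; amiodarone as reference inducer.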

[19] = qHTS assay to identify small molecule HDAC inhibitors (AID 1259364);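 note: wild-type HCT-116 cells with endogenous class I/II HDAC activity; top concentration of the series differs between compounds; nearly all actives have a fitted effect of over 45% in size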
How it was run: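 Read-out: luminescence of HDAC-Glo I/II reagent, 30 min RT, reflecting class I/II deacetylase activity in whole HCT-116 cells pre-exposed 2 h to DMSO-dissolved compounds.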

[20] = biological target: Androgen receptor (Homo sapiens) (UniProt P10275); assay: qHTS assay to identify small molecule antagonists of the androgen receptor (AR) signaling pathway using the MDA cell line in the presence of 0.5 nM R1881 (AID 1259243); note: nearly all actives have a fitted effect of over 50% in size
Sequence of Androgen receptor (Homo sapiens) (P10275 whole entry, looked up): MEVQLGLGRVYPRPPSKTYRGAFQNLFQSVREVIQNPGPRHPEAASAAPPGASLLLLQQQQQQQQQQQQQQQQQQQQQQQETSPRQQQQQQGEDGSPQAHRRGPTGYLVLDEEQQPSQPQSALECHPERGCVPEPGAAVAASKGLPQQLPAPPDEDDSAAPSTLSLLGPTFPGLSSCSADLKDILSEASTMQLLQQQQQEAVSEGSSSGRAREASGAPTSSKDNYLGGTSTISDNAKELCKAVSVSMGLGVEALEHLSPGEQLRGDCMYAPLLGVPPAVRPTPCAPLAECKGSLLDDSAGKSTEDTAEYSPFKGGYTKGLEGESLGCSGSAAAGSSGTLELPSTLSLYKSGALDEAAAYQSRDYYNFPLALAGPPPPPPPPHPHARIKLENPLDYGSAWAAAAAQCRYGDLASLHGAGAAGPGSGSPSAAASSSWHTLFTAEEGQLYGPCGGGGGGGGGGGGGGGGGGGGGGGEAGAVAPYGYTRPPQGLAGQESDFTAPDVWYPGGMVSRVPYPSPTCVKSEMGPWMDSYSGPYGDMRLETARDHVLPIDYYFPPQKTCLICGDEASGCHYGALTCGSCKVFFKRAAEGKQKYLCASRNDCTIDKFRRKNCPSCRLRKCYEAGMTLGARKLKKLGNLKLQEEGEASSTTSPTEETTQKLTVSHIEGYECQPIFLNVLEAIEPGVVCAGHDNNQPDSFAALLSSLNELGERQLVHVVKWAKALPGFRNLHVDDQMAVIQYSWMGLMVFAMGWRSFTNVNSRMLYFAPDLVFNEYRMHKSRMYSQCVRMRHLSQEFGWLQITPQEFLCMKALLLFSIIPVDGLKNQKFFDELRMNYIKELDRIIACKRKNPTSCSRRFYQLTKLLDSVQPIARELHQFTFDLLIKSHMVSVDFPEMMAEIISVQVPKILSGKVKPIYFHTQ
How it was run: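 Reporter cells cultured without CO2 receive test chemicals, then 0.5 nM R1881 final; after 16 hr at 37C, ONE-Glo is added and light output recorded.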
% is set by controls: 0 for no effect and ±100 for the full control effect.

Oc1ccc(I)cc1
inactive: Potency [1] | Potency [2] | Potency [3] | Potency [4] | Potency [5] | Potency [6] | Potency [7] | Potency [8] | Potency [9] | Potency [10] | Potency [11] | Potency [12] | Potency [13] | Potency [14] | Potency [15] | Potency [16] | Potency [17]

O=c1[nH]c2ccccc2n1CCCN1CCC(n2c(=O)[nH]c3cc(Cl)ccc32)CC1
inactive: Potency [1] | Potency [2] | Potency [4] | Potency [5] | Potency [8] | Potency [9] | Potency [10] | Potency [11] | Potency [12] | Potency [18] | Potency [19] | Potency [14] | Potency [17]
active: Potency [3] 21.3 µM | Potency [6] 9.52 µM | Potency [7] 9.52 µM

CN(C)C(=S)[S-].CN(C)C(=S)[S-].[Cu+2]
inactive: cytotoxicity [2] 0.299% [at 15.8 µM] | cytotoxicity increase [4] -12.4% [at 15.8 µM] | activity change, negative = cytotoxicity [9] -22.4% [at 15.8 µM] | activity change, negative = inhibition [19] -15% [at 19 µM] | activity change [17] -10.5% [at 18.9 µM, stronger effect = higher value]
active: Potency [1] 2.38 µM | Potency [3] 2.99 µM | Potency [5] 3.77 µM | Potency [6] 1.34 µM | Potency [8] 2.38 µM | Potency [11] 1.67 µM | Potency [12] 5.92 µM | Potency [15] 2.64 µM | Potency [16] 3.33 µM

Cc1cc(C)cc(OP(=O)(Oc2cc(C)cc(C)c2)Oc2cc(C)cc(C)c2)c1
inactive: Potency [1] | Potency [2] | Potency [3] | Potency [4] | Potency [5] | Potency [6] | Potency [7] | Potency [8] | Potency [9] | Potency [10] | Potency [11] | Potency [12] | Potency [13] | Potency [19] | Potency [14] | Potency [16] | Potency [17]

CN(C)C(=S)S
active: Potency [1] 8.88 µM and 3.07 µM and 6.92 µM | Potency [3] 17.7 µM and 5.45 µM and 11 µM | Potency [6] 11.2 µM and 1.73 µM and 11 µM | Potency [11] 43.3 µM | Potency [15] 12.4 µM and 6.07 µM and 4.86 µM | Potency [16] 7 µM and 4.82 µM and 54.5 µM
inactive and 15.5 µM (active): Potency [5]
inactive: Potency [2] | Potency [4] | Potency [7] | Potency [8] | Potency [9] | Potency [10] | Potency [14] | Potency [17]

ClC(Cl)=C(Cl)Cl
inactive: Potency [1] | Potency [2] | Potency [3] | Potency [4] | Potency [5] | Potency [6] | Potency [7] | Potency [8] | Potency [9] | Potency [10] | Potency [11] | Potency [12] | Potency [19] | Potency [14] | Potency [15] | Potency [16] | Potency [17]

NNC(=O)c1ccccc1
inactive: Potency [1] | Potency [2] | Potency [3] | Potency [4] | Potency [5] | Potency [6] | Potency [7] | Potency [8] | Potency [9] | Potency [10] | Potency [12] | Potency [13] | Potency [14] | Potency [15] | Potency [17]
active: Potency [16] 39.6 µM

O=C(O)C1C2CCC(O2)C1C(=O)O (stereo unspecified)
inactive: Potency [1] | Potency [2] | Potency [3] | Potency [4] | Potency [5] | Potency [6] | Potency [7] | Potency [8] | Potency [9] | Potency [10] | Potency [11] | Potency [12] | Potency [19] | Potency [14]
active: Potency [15] 19.6 µM and 11.2 µM | Potency [16] 31 µM

C=CCOC(N)=O
inactive: Potency [1] | Potency [2] | Potency [3] | Potency [4] | Potency [5] | Potency [6] | Potency [7] | Potency [8] | Potency [9] | Potency [10] | Potency [11] | Potency [12] | Potency [14] | Potency [15] | Potency [16] | Potency [17]

CCCSP(=O)(OCC)SCCC
inactive: Potency [1] | Potency [2] | Potency [3] | Potency [4] | Potency [5] | Potency [6] | Potency [7] | Potency [8] | Potency [10] | Potency [11] | Potency [12] | Potency [20] | Potency [18] | Potency [19] | Potency [14] | Potency [15] | Potency [16] | Potency [17]

CCc1cc(C)cc(CC)c1-c1c(OC(=O)C(C)(C)C)n2n(c1=O)CCOCC2
inactive: Potency [1] | Potency [2] | Potency [3] | Potency [4] | Potency [5] | Potency [6] | Potency [7] | Potency [8] | Potency [9] | Potency [10] | Potency [12] | Potency [13] | Potency [14] | Potency [17]
active: Potency [15] 27.3 µM | Potency [16] 15.4 µM

COc1ccc(N)cc1N
active: Potency [6] 40.1 µM | Potency [7] 25.3 µM | Potency [14] 15.8 µM | Potency [16] 15.8 µM and 33 µM
inactive: Potency [1] | Potency [2] | Potency [3] | Potency [4] | Potency [5] | Potency [8] | Potency [9] | Potency [10] | Potency [19] | Potency [17]

BrC(Br)Br
inactive: Potency [1] | Potency [2] | Potency [3] | Potency [4] | Potency [5] | Potency [6] | Potency [7] | Potency [8] | Potency [9] | Potency [10] | Potency [11] | Potency [12] | Potency [19] | Potency [14] | Potency [15] | Potency [16] | Potency [17]

Oc1ccc(C(=C(Cl)Cl)c2ccc(O)cc2)cc1
inactive: Potency [1] | Potency [2] | Potency [3] | Potency [4] | Potency [5] | Potency [8] | Potency [9] | Potency [10] | Potency [11] | Potency [12] | Potency [19] | Potency [14] | Potency [15] | Potency [16] | Potency [17]
active: Potency [6] 38.8 µM | Potency [13] 61 µM

Reference: PubChem BioAssay (Tox21)
